{"source": "the OligoGym collection"}
{"biological_target": "WFDC12", "experiment": "pooled miR-30 sensor sort-seq; sequence = guide strand", "details": "shRNA"}
{"sequence": "TCCTCCTTCTTCCAGTTCCTTC", "sensor-assay potency score (higher = more potent)": -1.8}
{"sequence": "TGACACATCTTCATCCTTGTTT", "sensor-assay potency score (higher = more potent)": 0.329}
{"sequence": "AAGAACGAGAGACACCATGAGG", "sensor-assay potency score (higher = more potent)": -1.13}
{"sequence": "ATGGCCTTGACACATCTTCATC", "sensor-assay potency score (higher = more potent)": -1.78}
{"sequence": "TTGACACATCTTCATCCTTGTT", "sensor-assay potency score (higher = more potent)": -1.2}
{"sequence": "AACTCCTTCCACAGCCACCAGG", "sensor-assay potency score (higher = more potent)": -1.44}
{"sequence": "AACAACACTTCCTTTCCCCCAG", "sensor-assay potency score (higher = more potent)": -0.813}
{"sequence": "TTTAACTCCTTCCACAGCCACC", "sensor-assay potency score (higher = more potent)": -1.29}
{"sequence": "TGCAGGTAACAACACTTCCTTT", "sensor-assay potency score (higher = more potent)": -1.24}
{"sequence": "TTCACAGGAATCACACACTTGA", "sensor-assay potency score (higher = more potent)": -0.211}
{"sequence": "TGGTCTGTGTGACACTGGGGAG", "sensor-assay potency score (higher = more potent)": -1.92}
{"biological_target": "WFDC5", "experiment": "pooled miR-30 sensor sort-seq; sequence = guide strand", "details": "shRNA"}
{"sequence": "TTTTTGCCCGAGCAGTCTGAGT", "sensor-assay potency score (higher = more potent)": -1.7}
{"sequence": "TGACACAGGTGGTTCATGGGGC", "sensor-assay potency score (higher = more potent)": 0.531}
{"sequence": "TGTAGCAGCACTTCCTGGTCAA", "sensor-assay potency score (higher = more potent)": 0.234}
{"sequence": "TTTTGGTGGAGGAAGCAGCATG", "sensor-assay potency score (higher = more potent)": -0.976}
{"sequence": "TCTGAGTCCTTGTGACACAGGT", "sensor-assay potency score (higher = more potent)": -0.214}
{"sequence": "TCTGTAGCAGCACTTCCTGGTC", "sensor-assay potency score (higher = more potent)": -0.738}
{"sequence": "TGTCTTCCACGCACTGGTCAGG", "sensor-assay potency score (higher = more potent)": -1.15}
{"sequence": "TCAAGGGACACTGGCTGTCTTC", "sensor-assay potency score (higher = more potent)": -1.2}
{"sequence": "AGTCCTTGTGACACAGGTGGTT", "sensor-assay potency score (higher = more potent)": -1.67}
{"sequence": "TTCCTGGTCAAGGGACACTGGC", "sensor-assay potency score (higher = more potent)": -1.55}
{"sequence": "TGGCTGTCTTCCACGCACTGGT", "sensor-assay potency score (higher = more potent)": -0.871}
{"sequence": "TCTTCCTGCCAAAGACAGCAGG", "sensor-assay potency score (higher = more potent)": -1.27}
{"biological_target": "WFDC8", "experiment": "pooled miR-30 sensor sort-seq; sequence = guide strand", "details": "shRNA"}
{"sequence": "TAACAATTAACATGCAGGCCGT", "sensor-assay potency score (higher = more potent)": -0.862}
{"sequence": "TATTTGAAGGGTGTGCAGCGGT", "sensor-assay potency score (higher = more potent)": -0.17}
{"sequence": "TGGATTCACAACATTTGTCTGT", "sensor-assay potency score (higher = more potent)": -0.069}
{"sequence": "AAACCTTTTTTGACTGTCCAGG", "sensor-assay potency score (higher = more potent)": -1.14}
{"sequence": "TTTTTGACTGTCCAGGCCCTGG", "sensor-assay potency score (higher = more potent)": -1.19}
{"sequence": "ATCTGTGTTACATGAGTCCGGA", "sensor-assay potency score (higher = more potent)": -0.285}
{"sequence": "TTGGGTTTATCAATCTTGGTAC", "sensor-assay potency score (higher = more potent)": 0.104}
{"sequence": "TACATTTCAGTCCACAATGTGA", "sensor-assay potency score (higher = more potent)": -1.04}
{"sequence": "TTGTCCATCCTTAACAATTAAC", "sensor-assay potency score (higher = more potent)": -1.71}
{"sequence": "TTAACAATTAACATGCAGGCCG", "sensor-assay potency score (higher = more potent)": -0.341}
{"sequence": "TTGTGTTTGATCTTCTTGGTCA", "sensor-assay potency score (higher = more potent)": 0.398}
{"sequence": "TCTCTTTGGGACATAACCCTGG", "sensor-assay potency score (higher = more potent)": -0.176}
{"biological_target": "WFIKKN1", "experiment": "pooled miR-30 sensor sort-seq; sequence = guide strand", "details": "shRNA"}
{"sequence": "TCGTAGGTCTCAAAGCCGCGGG", "sensor-assay potency score (higher = more potent)": -1.25}
{"sequence": "TCGCTGGTGACTCTGCTTCTCC", "sensor-assay potency score (higher = more potent)": -1.48}
{"sequence": "TGATGCAGCACTTCTCAGCAGC", "sensor-assay potency score (higher = more potent)": -0.485}
{"sequence": "TCGGCGTCCATATAGCAGCGGT", "sensor-assay potency score (higher = more potent)": -1.4}
